Laboratory results from PubChem BioAssay AID1159580 (chemical genetic matrix, 2015).
Screen size: about 5,500 compounds; about 2,000 (36%) were called active. About 18% were inconclusive and are not listed. Cut-off read from the data, not from the text of the source: active = normalized growth mostly below about 0.91 (no sharp cut-off); inconclusive = no clear call, values can overlap the other calls; inactive = mostly above about 0.92. Some of the results follow.

Assay: chemical genetic growth profiling, strain panel (AID 1159580);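 note: tested at 20 µM; growth read once vehicle control cultures reached saturation at 30 °C; 1 = growth at the plate median or of vehicle wells; lower values mean less growth of the strain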
Conditions: growth OD

Measured: normalized growth

CCCNC1CCc2nc(N)sc2C1 (stereo unspecified)
inactive: S. cerevisiae deletion strains, locus YAL013W, strain DEP1, hits give low values 1.01 | S. cerevisiae deletion strains, locus YBR021W, strain FUR4, hits give low values 1.02 | S. cerevisiae deletion strains, locus YBR229C, strain ROT2, hits give low values 1.01 | S. cerevisiae deletion strains, locus YCL029C, strain bik1, hits give low values 0.997 | S. cerevisiae deletion strains, locus YDL035C, strain GPR1, hits give low values 1.02 | S. cerevisiae deletion strains, locus YDL074C, strain BRE1, hits give low values 1.04 | S. cerevisiae deletion strains, locus YDL101C, strain DUN1, hits give low values 1.01 | S. cerevisiae deletion strains, locus YDL134C, strain PPH21, hits give low values 1.01 | S. cerevisiae deletion strains, locus YDL185W, strain tfp1, hits give low values 1.01 | S. cerevisiae deletion strains, locus YDL192W, strain arf1, hits give low values 1 | S. cerevisiae deletion strains, locus YDR101C, strain arx1, hits give low values 0.988 | S. cerevisiae deletion strains, locus YDR150W, strain NUM1, hits give low values 1.01 | S. cerevisiae deletion strains, locus YDR162C, strain NBP2, hits give low values 1.01 | S. cerevisiae deletion strains, locus YDR318W, strain mcm21, hits give low values 1 | S. cerevisiae deletion strains, locus YDR388W, hits give low values 0.994 | S. cerevisiae deletion strains, locus YDR502C, strain sam2, hits give low values 0.995 | S. cerevisiae deletion strains, locus YEL061C, strain CIN8, hits give low values 1.01 | S. cerevisiae deletion strains, locus YER110C, hits give low values 0.99 | S. cerevisiae deletion strains, locus YER155C, strain BEM2, hits give low values 0.983 | S. cerevisiae deletion strains, locus YER167W, strain BCK2, hits give low values 1.01 | S. cerevisiae deletion strains, locus YGL078C, strain dbp3, hits give low values 1.01 | S. cerevisiae deletion strains, locus YGL086W, strain mad1, hits give low values 0.994 | S. cerevisiae deletion strains, locus YGL248W, strain PDE1, hits give low values 1.01 | S. cerevisiae deletion strains, locus YGR078C, strain PAC10, hits give low values 1.03 | S. cerevisiae deletion strains, locus YGR135W, strain pre9, hits give low values 1 | S. cerevisiae deletion strains, locus YGR229C, strain SMI1, hits give low values 1.03 | S. cerevisiae deletion strains, locus YGR252W, strain gcn5, hits give low values 1.03 | S. cerevisiae deletion strains, locus YHR030C, strain SLT2, hits give low values 1.01 | S. cerevisiae deletion strains, locus YHR079C, strain IRE1 (second series), hits give low values 0.995 | S. cerevisiae deletion strains, locus YHR094C, strain hxt1, hits give low values 1 | S. cerevisiae deletion strains, locus YHR129C, strain ARP1, hits give low values 1.01 | S. cerevisiae deletion strains, locus YHR200W, strain rpn10, hits give low values 1 | S. cerevisiae deletion strains, locus YIL066C, strain RNR3, hits give low values 1.02 | S. cerevisiae deletion strains, locus YIL073C, strain SPO22, hits give low values 1.03 | S. cerevisiae deletion strains, locus YIL125W, strain kgd1, hits give low values 1 | S. cerevisiae deletion strains, locus YIR030C, strain dcg1, hits give low values 0.998 | S. cerevisiae deletion strains, locus YJL095W, strain BCK1, hits give low values 1.02 | S. cerevisiae deletion strains, locus YJL134W, strain LCB3, hits give low values 1.01 | S. cerevisiae deletion strains, locus YJL168C, strain set2, hits give low values 1 | S. cerevisiae deletion strains, locus YJL187C, strain SWE1 (second series), hits give low values 1.01 | S. cerevisiae deletion strains, locus YJR043C, strain POL32, hits give low values 1 | S. cerevisiae deletion strains, locus YJR075W, strain HOC1, hits give low values 1 | S. cerevisiae deletion strains, locus YKL009W, strain mrt4, hits give low values 1.02 | S. cerevisiae deletion strains, locus YKL068W, hits give low values 1.01 | S. cerevisiae deletion strains, locus YKL085W, strain MDH1 (second series), hits give low values 1.01 | S. cerevisiae deletion strains, locus YKL085W, strain MDH1, hits give low values 1.01 | S. cerevisiae deletion strains, locus YKL190W, strain CNB1, hits give low values 1.02 | S. cerevisiae deletion strains, locus YKR001C, strain vps1, hits give low values 1.01 | S. cerevisiae deletion strains, locus YLR039C, strain RIC1, hits give low values 1.05 | S. cerevisiae deletion strains, locus YLR058C, strain SHM2, hits give low values 1.01 | S. cerevisiae deletion strains, locus YLR102C, strain apc9, hits give low values 0.997 | S. cerevisiae deletion strains, locus YLR262C, strain YPT6, hits give low values 1.06 | S. cerevisiae deletion strains, locus YLR268W, strain sec22, hits give low values 0.992 | S. cerevisiae deletion strains, locus YLR330W, strain CHS5, hits give low values 1.01 | S. cerevisiae deletion strains, locus YLR342W, strain FKS1 (second series), hits give low values 1.02 | S. cerevisiae deletion strains, locus YLR371W, strain rom2, hits give low values 1 | S. cerevisiae deletion strains, locus YLR418C, strain cdc73, hits give low values 1.01 | S. cerevisiae deletion strains, locus YML016C, strain PPZ1, hits give low values 1 | S. cerevisiae deletion strains, locus YML032C, strain rad52, hits give low values 0.992 | S. cerevisiae deletion strains, locus YML124C, strain tub3, hits give low values 1 | S. cerevisiae deletion strains, locus YMR078C, strain ctf18, hits give low values 0.999 | S. cerevisiae deletion strains, locus YMR223W, strain ubp8, hits give low values 1.01 | S. cerevisiae deletion strains, locus YMR263W, strain SAP30, hits give low values 1.01 | S. cerevisiae deletion strains, locus YMR307W, strain GAS1, hits give low values 0.995 | S. cerevisiae deletion strains, locus YNL067W, strain RPL9B, hits give low values 1.01 | S. cerevisiae deletion strains, locus YNL128W, strain TEP1, hits give low values 1.02 | S. cerevisiae deletion strains, locus YNL153C, strain GIM3, hits give low values 1 | S. cerevisiae deletion strains, locus YNL233W, strain BNI4, hits give low values 1.01 | S. cerevisiae deletion strains, locus YNL250W, strain rad50, hits give low values 0.996 | S. cerevisiae deletion strains, locus YNL271C, strain bni1, hits give low values 0.993 | S. cerevisiae deletion strains, locus YNL298W, strain CLA4, hits give low values 1.03 | S. cerevisiae deletion strains, locus YNL307C, strain MCK1, hits give low values 0.995 | S. cerevisiae deletion strains, locus YNL322C, strain KRE1, hits give low values 1.01 | S. cerevisiae deletion strains, locus YNR052C, strain pop2, hits give low values 1 | S. cerevisiae deletion strains, locus YOL006C, strain TOP1, hits give low values 1.03 | S. cerevisiae deletion strains, locus YOL012C, strain htz1 1.08 | S. cerevisiae deletion strains, locus YOL147C, strain pex11, hits give low values 0.995 | S. cerevisiae deletion strains, locus YOR061W, strain CKA2, hits give low values 1.01 | S. cerevisiae deletion strains, locus YOR069W, strain VPS5, hits give low values 1.01 | S. cerevisiae deletion strains, locus YOR136W, strain idh2, hits give low values 1 | S. cerevisiae deletion strains, locus YOR144C, strain elg1, hits give low values 1.01 | S. cerevisiae deletion strains, locus YOR184W, strain ser1, hits give low values 1.02 | S. cerevisiae deletion strains, locus YOR316C, strain cot1, hits give low values 1 | S. cerevisiae deletion strains, locus YPL055C, strain LGE1, hits give low values 1.06 | S. cerevisiae deletion strains, locus YPL241C, strain CIN2, hits give low values 1.01 | S. cerevisiae deletion strains, locus YPR119W, strain clb2, hits give low values 1.01 | S. cerevisiae deletion strains, locus YPR141C, strain kar3, hits give low values 0.996 | S. cerevisiae deletion strains, locus YPR163C, strain tif3, hits give low values 0.993 | S. cerevisiae deletion strains, locus YPR167C, strain met16, hits give low values 1.01 | S. cerevisiae deletion strains, strain wtn01, hits give low values 0.989 | S. cerevisiae strains, strain wild type, hits give low values 1.01
